According to PubChem BioAssay (NCATS):
Activity calls are given as the source filed them. The call rests on the fitted dose curve; in most records, active means well fitted activation curve with a large enough effect; inconclusive means small, poorly fitted or top-dose-only effect, or effect the other way; inactive means flat fitted curve, though single readings scatter.

Assay: Cellular Toxicity (caspase-3) Renal Proximal Tubule (AID 667);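 further: cells exposed to compound for 16 hours at 37 °C before detection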
Conditions: renal proximal tubule cells; series mostly up to 91.7 µM
Excerpt: NIH Chemical Genomics Center [NCGC]
NIH Molecular Libraries Screening Centers Network [MLSCN]
National Institutes of Environmental Health Sciences [NIEHS]
National Toxicology Program [NTP]
We have developed a 1536-well cell-based assay for quantitative high throughput screening (qHTS) against a number of cell lines to determine in vitro caspase 3/7 activity of small molecules. This particular assay uses the primary kidney proximal tubule cells freshly isolated from rat.
NCGC Assay Protocol Summary:
The Caspase-Glo 3/7 assay (Promega) is a homogeneous method to measure caspase-3 and caspase-7 activities in cultured cells. The quantitation of caspase 3/7 activity is based on the cleavage of a peptide-aminoluciferin substrate. After caspase cleaves the substrate the free aminoluciferin is liberated and serves as the substrate of luciferase, which generates the light. The luminescent signal is proportional to the amount of caspase 3/7 activity present.
Using the Caspase-Glo 3/7 assay, the amount of caspase 3/7 activity was measured in the rat kidney proximal tubule cells with complete culture medium following compound treatment for 16 hours. The assay was performed in opaque white 1536-well plates. In the screen, staurosporine and doxorubicin were used as positive controls. Library compounds were measured for their ability to cause the activation of caspase 3/7 in the cell line, as reflected by an increase in luminescence signal, in a concentration-dependent manner. Data were normalized to the controls for basal activity (DMSO only) and 100% stimulation (10 uM staurosporine). AC50 values were determined from concentration-response data modeled with the standard Hill equation.
qHTS protocol for caspase 3/7 assay in rat kidney proximal tubule cells
[Step] [Parameter] [Value] [Description]
1. Reagent; 5 uL; 1000 rat kidney proximal tubule cells/well
2. Time; 5 hr; 37 °C incubation
4. Controls; 23 nL; doxorubicin 7 pM to 100 uM & staurosporine 1.4 pM to 20 uM
5. Time; 16 hr; 37 °C incubation
6. Reagent; 5 uL; Caspase-Glo 3/7 reagent
7. Time; 1 hr; Room Temperature
8. Detection; Luminescence; Viewlux plate reader
Keywords: caspase 3/7, apoptosis, rat kidney proximal tubule cells, luminescence, NTPHTS, NTPHTS_NCGC, NIEHS, EPA, DSSTox, MLSMR, MLSCN, NIH Roadmap, qHTS, NCGC

SMILES | outcome
CC(C)OC(=O)Cc1ccccc1 | inactive
CCC(Cl)[N+](=O)[O-] (stereo not given) | inactive
O=C(O)CBr | inactive
c1ccc(NNc2ccccc2)cc1 | inactive
ClC(Br)Br | inactive
Clc1cccc2ccccc12 | inactive
C=CC=O | inactive
O=C(Cl)OCc1ccccc1 | inactive
O=[N+]([O-])c1ccccc1-c1ccccc1 | inactive
ClC(Cl)c1ccccc1 | inactive
N#CC(Br)Br | inactive
BrCC(Br)(Br)Br | inactive
COP(=S)(OC)SCn1nnc2ccccc2c1=O | inactive
CCCCNC(=O)n1c(NC(=O)OC)nc2ccccc21 | inactive
Nn1cnnc1 | inactive
Cl/C=C\Cl | inactive
O=C(O)C(Br)Br | inactive
[O-][Cl+2]([O-])O | inactive
CC(C#N)CCC#N (stereo not given) | inactive
CCOP(=O)(OCC)OCC | inactive

SMILES | outcome
CN(C)C(=O)Cl | inactive
CN(C)C(=O)Nc1cccc(C(F)(F)F)c1 | inactive
O=NN1CCCCC1 | inactive
CCCCOCC1CO1 (stereo not given) | inactive
Cc1cc(Cl)ccc1O | inactive
O=S(=O)(O)F | inactive
CSSC | inactive
Nc1ccc(Oc2ccc(N)cc2)cc1 | inactive
BrCC(Br)C1CCC(Br)C(Br)C1 (stereo not given) | inactive
O=P(OCCCl)(OCCCl)OCCCl | inactive
Nc1ccc(-c2ccc(N)cc2)cc1 | inactive
COC(C)(C)C | inactive
Oc1cc(Cl)cc(Cl)c1 | inactive
ClC(Cl)C(Cl)Cl | inactive
OCC(Cl)CCl (stereo not given) | inactive
Nc1ccc2ccccc2c1 | inactive
Clc1ccc(C(c2ccccc2Cl)C(Cl)(Cl)Cl)cc1 (stereo not given) | inactive
[C-]1=CC=CC1.[C-]1=CC=CC1.[Cl-].[Cl-].[Ti+4] | inactive
ClCCOCOCCCl | inactive
OCCCCO | inactive
